According to the supplement of paper PMC6897291:

Experiments:
U-2932 [1] = assay: growth inhibition by drug plus 177Lu-lilotomab satetraxetan (1 - RLU/untreated control) (fraction); higher = stronger inhibition; details: 177Lu-lilotomab satetraxetan 1 ug/ml
In short: (§1)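 RIVA or U-2932 cells, untreated or pretreated 18 h with a radiolabelled anti-CD37 antibody conjugate (~600 MBq/mg; 0.5 µg/ml RIVA, 1 µg/ml U-2932), were washed and seeded at 3,000 cells/well on plates pre-printed with the Selleck Cambridge Cancer Compound library. Doses were 10/100 nM (RIVA) or 10/1,000 nM (U-2932). RealTime-Glo luminescence was read daily from day 3 after 1 h at 37°C. Growth inhibition is 1 − RLU/mean of 48 untreated no-drug wells per plate.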

U-2932 [2] = assay: growth inhibition by drug alone (1 - RLU/untreated control) (fraction); higher = stronger inhibition; details: 177Lu-lilotomab satetraxetan 0 ug/ml
In short: as §1

Row | SMILES | growth inhibition by drug plus 177Lu-lilotomab satetraxetan (U-2932 [1]; 10 nM, time (day): 3) | growth inhibition by drug plus 177Lu-lilotomab satetraxetan (U-2932 [1]; 10 nM, time (day): 4) | growth inhibition by drug plus 177Lu-lilotomab satetraxetan (U-2932 [1]; 10 nM, time (day): 5) | growth inhibition by drug plus 177Lu-lilotomab satetraxetan (U-2932 [1]; 10 nM, time (day): 6) | growth inhibition by drug plus 177Lu-lilotomab satetraxetan (U-2932 [1]; 1000 nM, time (day): 3) | growth inhibition by drug plus 177Lu-lilotomab satetraxetan (U-2932 [1]; 1000 nM, time (day): 4) | growth inhibition by drug plus 177Lu-lilotomab satetraxetan (U-2932 [1]; 1000 nM, time (day): 5) | growth inhibition by drug plus 177Lu-lilotomab satetraxetan (U-2932 [1]; 1000 nM, time (day): 6) | growth inhibition by drug alone (U-2932 [2]; 10 nM, time (day): 3) | growth inhibition by drug alone (U-2932 [2]; 10 nM, time (day): 4) | growth inhibition by drug alone (U-2932 [2]; 10 nM, time (day): 5) | growth inhibition by drug alone (U-2932 [2]; 10 nM, time (day): 6) | growth inhibition by drug alone (U-2932 [2]; 1000 nM, time (day): 3) | growth inhibition by drug alone (U-2932 [2]; 1000 nM, time (day): 4) | growth inhibition by drug alone (U-2932 [2]; 1000 nM, time (day): 5) | growth inhibition by drug alone (U-2932 [2]; 1000 nM, time (day): 6)
1 | O=C(Oc1ccc([N+](=O)[O-])cc1)N1CCC(C(O)(c2ccc3c(c2)OCO3)c2ccc3c(c2)OCO3)CC1 | -0.0245 | 0.00325 | 0.0178 | 0.11 | -0.0484 | 0.0258 | 0.0163 | 0.077 | – | – | – | – | – | – | – | –
2 | CC(C)[C@]12O[C@H]1[C@@H]1O[C@]13[C@]1(O[C@H]1C[C@H]1C4=C(CC[C@@]13C)C(=O)OC4)[C@@H]2O [Triptolide] | 0.468 | 0.657 | 0.744 | 0.774 | 0.965 | 0.976 | 0.981 | 0.986 | – | – | – | – | – | – | – | –
3 | Cn1cc(C2=C(c3cn(C4CCN(Cc5ccccn5)CC4)c4ccccc34)C(=O)NC2=O)c2ccccc21 | -0.0756 | -0.00933 | 0.0275 | 0.128 | -0.0807 | -0.0188 | 0.0211 | 0.21 | – | – | – | – | – | – | – | –
4 | Cc1ccccc1-n1c(Cn2cnc3c(N)ncnc32)nc2cccc(C)c2c1=O | -0.00529 | 0.0455 | 0.107 | 0.209 | 0.0591 | 0.0697 | 0.0914 | 0.26 | 0.0494 | 0.000763 | 0.0122 | 0.0686 | 0.047 | 0.0488 | 0.0186 | 0.102
